Compound activity: PubChem, National Center for Advancing Translational Sciences (NCATS)
ATXN2 expr inh: inhibitors of ATXN2 expression | AID 1745845 | 0.72% of 360,000 active | HEK-293 ATXN2-luciferase reporter, luminescence, 24 h | Potency, µM (top dose mostly 57 µM), hits mostly inhibitors; note: nearly all actives have a fitted effect of over 55% in size
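ATXN2-luciferase reporter cells (luciferase flanked by upstream and downstream ATXN2 gene portions) were treated 24 h at 37 °C with compounds at up to 57 uM. SteadyGlo luminescence gave expression; GF-AFC fluorescence gave viability.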
S2 tox: reduces viability in counter-screen for ATXN expression inhibitors; S2 cells (HEK-293 line with an ATXN2-luciferase reporter) viability, CellTiter-Fluor protease fluorescence, 24 h; Potency, µM (highest dose often 56.7 µM), usual class: cytotoxic; 0.49% of 400,000 active; AID 651635; note: nearly all actives have a fitted effect of over 40% in size
TDP1 cell CPT: growth inhibition of DT40 Tdp1-/-;hTDP1 cells with camptothecin (screen for TDP1 inhibitors). chicken DT40 Tdp1-/-;hTDP1 cells + 20 nM CPT, ATP luminescence, 48 h. AID 686979. 12% of 420,000 active. Potency, µM (highest dose often 46.2 µM), most hits filed as inhibitors; note: nearly all actives have a fitted effect of over 55% in size
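Cell growth measured by CellTiter-Glo luminescence after a minimum 48 h, 37 C compound exposure with 20 nM CPT in Tdp1-knockout DT40 cells stably expressing hTDP1, seeded 400/well; qHTS titration format.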
HepG2 viability: counter-screen for TGF-b inhibitors: cytotoxicity in HepG2 cells; Potency, µM (titrated, usually from 46.1 µM), usual class: cytotoxic; HepG2 CAGA-GFP viability, ATP luminescence, 18 h; 0.76% of 410,000 active
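CellTiter-Glo luminescence gave cytotoxicity after 18 hours at 37 degrees C. The cells were HepG2 CAGA-GFP in 1% FBS DMEM, stimulated with 500 pg/mL TGF-beta after compound addition. %Activity was normalised to no-cell wells (complete cell-killing) and DMSO (no toxicity), and curves were fitted and classified.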
TDP1 cell noCPT: qHTS for Inhibitors of human tyrosyl-DNA phosphodiesterase 1 (TDP1): qHTS in cells in absence of CPT; DT40 Tdp1-/- hTDP1 cells, no CPT, ATP luminescence, 48 h; Potency, µM (titrated, usually from 46.2 µM), usual class: inhibitors; 15% of 420,000 active; note: nearly all actives have a fitted effect of over 55% in size
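Stably hTDP1-transfected Tdp1-null chicken DT40 cells were treated with library compounds minus camptothecin and grown for at least 48 hr at 37 °C, after which cellular ATP was quantified by luminescence.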
TGFb SMAD3 inh: inhibitors of TGF-b signaling. HepG2 CAGA-GFP TGF-b/SMAD3 reporter, GFP fluorescence, 18 h; TGF-beta stimulated, 500 pg/mL final. 1.2% of 410,000 active. Potency, µM (top dose mostly 46.1 µM), hits mostly inhibitors; note: nearly all actives have a fitted effect of over 65% in size
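Inhibition of TGF-beta-driven CAGA-GFP reporter expression in HEPG2 cells is measured by cellular GFP fluorescence after 18 h stimulation with 500 pg/mL recombinant TGF-beta in 1% FBS medium at 37 degrees C.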
A number is an active result; . = inactive; ? = inconclusive; / = no result given; [ ] = dose if it differs, or a comment. Compounds with a hit are over-represented: about 17% of the library has one in this group of screens. Calls come from the whole dose curve; as a rule, active = well fitted curve in the direction sought with a large enough effect; inconclusive = small, poorly fitted or top-dose-only effect, or another doubt; inactive = no such curve, though single readings can be large; an effect the other way counts as inactive or inconclusive.

SMILES	ATXN2 expr inh	S2 tox	TDP1 cell CPT	HepG2 viability	TDP1 cell noCPT	TGFb SMAD3 inh
Cc1ccc(NC(=O)c2cnn3c2NC(c2ccccc2)=CC3c2ccccc2)cc1 (centres undefined)	?	.	10µM	.	?	?
O=C(NCc1ccco1)Nc1nnc([C@H]2C[C@H](O)[C@@H](CO)O2)s1	.	.	.	.	.	.
COc1ccc(NC(=O)c2cc3nc(-c4ccccc4)cc(-c4ccccc4)n3n2)c(OC)c1	.	.	11µM	.	10µM	.
COc1ccc2c(CNCCc3cccs3)c(C(=O)O)n(Cc3ccccc3C)c2c1	/	/	8.2µM	.	5.17µM	?
CCN(CC)c1ccc(NC(=O)C2CCN(S(=O)(=O)c3c(C)noc3/C=C/c3ccccc3F)CC2)c(C)c1	/	/	21µM	.	16µM	.
CCCCN1C(=N)N([C@@H](CN2CCC[C@H]2CN2C(N)=NC[C@@H]2Cc2ccccc2)C(C)C)C[C@H]1Cc1ccccc1	.	.	?	.	16.4µM	?
CSc1ccc(CCNC(=O)C2CCCN(S(=O)(=O)N(C)c3ccc(F)cc3)C2)cc1 (centres undefined)	/	/	6.5µM	.	9.2µM	?
COc1ccccc1Nc1nnc(SCC(=O)c2c(N)n(C3CC3)c(=O)[nH]c2=O)s1	.	.	.	.	.	.
COc1ccc(NC(=O)c2cc(-c3cc(Cl)ccc3C)n[nH]2)cn1	.	.	23µM	.	?	.
CCC(=O)N1Cc2cc(C(=O)Nc3nccs3)nc(-c3cccc(-c4ccccc4OC)c3)c2[C@@H]1CCO	?	?	4.6µM	/	4.6µM	/
CC(C)Cn1c(CN2CCN(c3cccc(Cl)c3)CC2)nc2c1c(=O)[nH]c(=O)n2C	?	?	18.4µM	.	20.6µM	?
CCCCCCSc1ccc([C@@H]2[C@@H]3C(=O)N(C)C(=O)[C@@H]3[C@]3(C(=O)OC)CCCCN23)cc1	?	.	9.2µM	.	26µM	?
O=C1C=C(NCc2ccccc2)CCC1	.	?	.	.	.	.
Cc1ccc(C)c(S(=O)(=O)N2CCC(c3nc4c(nnn4Cc4ccc(F)cc4)c(=O)[nH]3)CC2)c1	.	.	?	.	?	?
CC(=O)c1ccc(O)c(C(N)=O)c1	.	.	/	/	/	/
CCOc1ccc(CN(C)CC(=O)NCc2ccccc2Cl)cc1	.	.	?	.	?	.
COC(=O)c1c(NC(=O)c2c(-c3ccccc3Cl)noc2C)sc2c1CCC2	.	.	18µM	.	18µM	.
CCOc1ccc(N(c2nc(-c3ccc(OC)c(OC)c3)no2)c2nc(-c3ccc(OC)c(OC)c3)no2)cc1	.	.	.	.	.	.
CCOc1ccc(/C=N/NC(=O)c2nnn(-c3nonc3N)c2CN(C)C2CCCCC2)cc1	.	.	.	.	.	.
Cc1ncc(COCc2ccccc2)c(CO)c1OCc1ccccc1	.	.	?	.	?	.
Cc1cc(C)cc(-n2ccnc(NCCc3ccccc3)c2=O)c1	.	.	?	.	?	.
CCOC(=O)Cn1nnnc1CN(Cc1cccs1)Cc1cc2cc(C)cc(C)c2[nH]c1=O	.	.	20.6µM	.	14.6µM	?
C[C@H]1CN([C@@H](C)CO)C(=O)Cc2cc(NC(=O)CCC(F)(F)F)ccc2O[C@H]1CN(C)Cc1ccc(-c2ccccc2)cc1	?	/	?	18µM	?	13µM
CCOc1ccc(NC(=O)NCCCn2c(C)nc3cc(C)c(C)cc32)cc1	.	.	?	.	?	.
C=CCOc1ccc(C[C@H](N)C(=O)NC[C@H]2O[C@@H](n3ccc(N)nc3=O)[C@H](O)[C@@H]2O)cc1	.	.	.	.	?	.
SMILES	ATXN2 expr inh	S2 tox	TDP1 cell CPT	HepG2 viability	TDP1 cell noCPT	TGFb SMAD3 inh
O=C(Nc1ccc2nc3n(c(=O)c2c1)CCCC3)c1cccc(F)c1	.	.	.	.	.	.
Cc1ccc(NNC(=S)Nc2ccc(C(C)C)cc2)c(C)c1	.	.	?	.	16µM	?
Cn1c(NC(=O)C[n+]2cc(-c3ccc(Cl)c(Cl)c3)n3c2CCC3)cc(=O)n(C)c1=O	.	.	.	.	?	.
COc1ccccc1-c1sc2ccccc2c1-c1ccc2c(c1)OCO2	.	.	23µM	.	?	.
CCCS(=O)(=O)NCc1c(C)ncc2c1CCN(C(=O)c1ccc3[nH]c4c(c3c1)CCCC4)C2	/	.	.[9.04 µM]	/	?	/
CN(C(=O)c1cccc(NC(=O)Cc2ccc(NC(=O)C3CCN(C(=O)C4CCCC4)CC3)cc2)c1)C1CCCC1	.	.	?	.	?	.
NNC(=O)C1CC1c1ccc(Cl)cc1 (centres undefined)	.	.	.	.	.	.
COc1ccc(Cn2c(O)c(/C=N/NC(=O)c3cccnc3)c3ccccc3c2=O)cc1	?	/	14.6µM	.	23.1µM	?
Cc1cccc(N2CCN(C(=O)c3[nH]c(C(F)(F)F)nc3-c3ccccc3)CC2)c1C	.	.	1.3µM	.	1.3µM	?
O=C(CSc1nc(Cc2ccccc2)nc2ccccc12)c1ccc2c(c1)OCCO2	.	.	16.4µM	.	23.1µM	.
CCOc1ccc(CNC(=O)C2CCN(C(=O)c3sccc3-n3cccc3)CC2)cc1	/	/	.	.	.	/
COC(=O)C[C@H]1c2cc(C(F)(F)F)ccc2S(=O)(=O)N1C(C)C	/	/	.	.	?	.
CCn1c2ccc(Cl)cc2c2nc3ccccc3nc21	.	.	.	.	?	.
Cc1ccc(C)c(NC(=S)NCCN(C2CCCCC2)C2CCCC2)c1	.	?	?	.	?	.
Cc1ccc(C)c(Nc2nn3c(=O)c4ccc(C(=O)N(C)Cc5ccccc5)cc4nc3s2)c1	/	/	9.2µM	.	20.6µM	?
O=C(c1cccc2ccccc12)N1CCN(CC2CC=CCC2)CC1 (centres undefined)	.	.	.	.	?	?
O=C(c1cc(Cl)nc2ccccc12)N(Cc1nnc(-c2ccccc2Cl)o1)C1CC1	.	.	16µM	.	21µM	.
Cc1ccc(C2CC(=O)N(Cc3ccc(F)cc3)c3c2c(C)nn3-c2nc(C)cc(C)n2)cc1 (centres undefined)	.	?	?	.	?	.
Cc1nc2c(OCc3ccc(F)c(F)c3)cccn2c1N(C)C(=O)CCC1CCCC1	?	?	?	.	16µM	?
CC(OC(=O)C1CC1)C(=O)Nc1cc(C(F)(F)F)ccc1Cl (centres undefined)	.	.	.	.	.	.
CCc1nc2ccc(C(=O)NCCCn3ccnc3)cn2c1N(C)C(=O)COc1ccccc1	.	.	.	.	.	.
COc1ccc(C(=O)NCCSc2c[nH]c3ccccc23)cc1OC	.	.	?	.	21µM	.
Cc1ccc(CNc2nc3ccccc3n2C)cc1	.	.	.	.	?	.
CCc1ccc(C(=O)c2cn(CC(=O)Nc3ccc4c(c3)OCO4)c3ccc(OC)cc3c2=O)cc1	.	?	?	.	?	.
Cc1c(Cl)cccc1-c1ccc(C(=O)N2CCN(c3ccc([N+](=O)[O-])cc3)CC2)o1	.	?	?	.	25.9µM	.
